The source made the active and inactive calls. How the source made its calls: active means hit-call score of the fitted dose curve at least 0.9, where 1 is the maximum; inactive means score below 0.9.
Read-out: growth arrest and DNA damage 45 (GADD45B), GADD45B (gene 4616)
Experiment: LTEA_HepaRG_GADD45B: Life Technologies and Expression Analysis (LTEA) Assay for growth arrest and DNA damage 45 (GADD45B) using HepaRG (AID 2283461)
Conditions: mRNA level, 48 h; actives raise or lower the signal
Procedure: LTEA_HepaRG is a cell based, multiplexed-readout assay that uses HepaRG, a human liver cell line, with measurements taken at 48 hours after chemical dosing on a 96-well plate.LTEA_HepaRG_GADD45B is one of 102 assay component(s) measured in the LTEA HepaRG cell culture assay. It is a marker of Cell proliferation, survival, death.Data from the assay component LTEA_HepaRG_GADD45B was analyzed into 1 endpoint. This assay endpoint, LTEA_HepaRG_GADD45B, was analyzed with bidirectional fitting relative to DMSO as the negative control and baseline of activity. Using a type of inducible reporter, measures of mRNA induction for gain or loss-of-signal activity can be used to understand regulation of transcription factor activity. To generalize the intended target to other relatable targets, this assay endpoint is annotated to the mutagenicity response intended target family, where the subfamily is Cell proliferation, survival, death.
A total of 1060 chemcials from the ToxCast library were tested in eight-point concentration-response experiments. Cell culture and cytotoxicity assays were conducted at Thermo Fisher Scientific's Custom Services facility (Madison, WI). A single lot of human HepaRG cells (Thermo Fisher Scientific, Frederick, MD) was used for the cell culture experiments. 96-well format collagen type I coated plates of human HepaRG cells were prepared using established methods. Briefly, cryopreserved HepaRG cells were thawed, plated at a density of approximately 100,000 cells/well in HepaRG Thaw, Plate, and General Purpose media (HPRG770, Thermo Fisher Scientific), and incubated for 48 hours. 0.5% DMSO was selected as vehicle control to balance the requisite need of DMSO in HepaRG cultures to maintain differentiation (for example, baseline metabolism, proportions of hepatocytes vs. cholangiocytes), while enabling further hepatic receptor pathway activation (for example, PXR and CAR) in response to chemical exposure. 48 hours after plating, the culture medium was replaced with HepaRG Serum-Free Incudtion Media. Cells were exposed to each test chemical in duplicate and maintained in CO2 incubators for another 48 hours. Chemical plates were thawed to room temperature and 200x concentrations of treatment groups were prepared. 8-point conentration-reponse curves were made with the highest exposure at 100 uM, followed by half-log dilutions, all in 0.5% DMSO. Each test plate contained variouse controls, induction positive controls (1mM phenobarbital), cytotoxicity positive controls ([…] aflatoxin B1), vehicle controls (0.5% DMSO), and total lysis controls (0.5% DMSO). Cell morphology images were taken using an Essen IncuCyte FLR automated microscope, with six 96-well plates imaged in about 24 minutes. Images were captured and exported and JPEG files. Spent culture media was transfered to black-well plates for the LDH assay, and remaining media was sorted at -80 C for later use. Cells were treated with RLT buffer and frozen until shipped for gene expression analysis. Total RNA was isolated from the cell suspension in 75 uL of Buffer RLT (Qiagen, Germantown, MD 20874) by Quintiles/Expression Analysis (Durham, NC) using a custom isolation procedure. Total RNA from each plate well was transferred to a preamplification plate. Fluidigm's 96.96 Dynamic ArrayTM (Fluidigm, Amsterdam, the Netherlands) technology was used for gene expression analyses by quantitative reverse transcription polymerase chain reaction (qRT-PCR, performed by Quintiles/Expression Analysis, Durham, NC)89. Standard TaqManTM Assays (Applied Biosystems/ThermoFisher Scientific, Foster City, CA) were used to assess the expression of 93 genes selected based on their selectivity and sensitivity to important hepatic receptors known to be modulated by environmental chemicals; importance in human hepatocyte functionality; and hepatotoxicity. […]

| SMILES | outcome | AC50 |
| --- | --- | --- |
| Cc1cn([C@H]2C[C@H](N=[N+]=[N-])[C@@H](CO)O2)c(=O)[nH]c1=O | inactive | – |
| CCCCOC(=O)CC(CC(=O)OCCCC)(OC(C)=O)C(=O)OCCCC | inactive | – |
| CN(C)C(=O)C1(N2CCCCC2)CCN(CC[C@@]2(c3ccc(Cl)c(Cl)c3)CN(C(=O)c3ccccc3)CCO2)CC1 | – | 29 µM (active) |
| O=C(O)Cn1c(=O)n(Cc2ccc(Br)cc2F)c(=O)c2ccc(Cl)cc21 | inactive | – |
| CC[C@@H]1C[C@H](N(Cc2cc(C(F)(F)F)cc(C(F)(F)F)c2)C(C)=O)c2cc(C(F)(F)F)ccc2N1C(=O)OC(C)C | inactive | – |
| Cc1cc(F)ccc1-c1cc(N2CC[C@@H](O)[C@H]2CO)ncc1N(C)C(=O)C(C)(C)c1cc(C(F)(F)F)cc(C(F)(F)F)c1 | – | 76 µM (active) |
| CC(=O)N1CCN(c2ccc(OC[C@H]3CO[C@](Cn4ccnc4)(c4ccc(Cl)cc4Cl)O3)cc2)CC1 | inactive | – |
| c1ccc(C[n+]2cccc3ccccc32)cc1 | inactive | – |
| CC(O)CC(C)(C)O (stereo not given) | inactive | – |
| CCCCCCCCOC(=O)c1cc(O)c(O)c(O)c1 | inactive | – |
| O=C(O)c1ccccc1C(=O)OCc1ccccc1 | inactive | – |
| CC[C@H](NC(=O)c1cc(F)ccc1NS(=O)(=O)c1cccc2cccnc12)c1ccccc1 | inactive | – |
| CC(C)(C)c1cc(/C=C2\SC(N)=NC2=O)cc(C(C)(C)C)c1O | – | 35.5 µM (active) |
| CCCOC(=O)c1cc(O)c(O)c(O)c1 | inactive | – |
| CCCCCCCCCCCCO | inactive | – |
| CC1=CC(=O)/C(=C(/C)O)C(=O)O1 | inactive | – |
| CCCCCCCCCC(=O)O | inactive | – |
| CCN(CC)C(=O)c1cc(S(=O)(=O)Cc2ccccc2)c(N2CCC(c3ccccc3)CC2)cc1N(CC)CCN(C)C | inactive | – |
| Cc1cc2c(cc1C(F)(F)F)N(C(=O)Nc1ccc(Oc3cccnc3C)nc1)CC2 | inactive | – |
| O=C1CCC(C2CCCCC2)CC1 | inactive | – |

| SMILES | outcome | AC50 |
| --- | --- | --- |
| Oc1ccccc1 | inactive | – |
| Clc1cc(Cl)c2c(c1)N=C1CCCCCN1C2 | – | 6.31 µM (active) |
| O=C(O)Cc1cc(I)c(Oc2ccc(O)c(I)c2)c(I)c1 | – | 50 µM (active) |
| CCCCCc1ccc(N)cc1 | inactive | – |
| O=c1ccc2ccccc2o1 | inactive | – |
| CCCCCCCCCCCO | inactive | – |
| O=C=NCCCCCCN=C=O | inactive | – |
| c1ccc2n[nH]nc2c1 | inactive | – |
| NC(=O)c1nc(-c2cccc(-c3cc(F)ccc3OCC(F)(F)C(F)(F)F)c2)n[nH]1 | – | 77.2 µM (active) |
| CN1C(=O)N(c2ccccc2Br)Cc2cnc(Nc3ccc4c(c3)OCC(CO)O4)nc21 (stereo not given) | – | 81.6 µM (active) |
| O=C(O)c1ccccc1-n1cc(C(=O)O)c(=O)c2cc(Nc3c(F)cc(F)cc3Cl)c(Cl)cc21 | inactive | – |
| CC(C)(c1cc(Br)c(O)c(Br)c1)c1cc(Br)c(O)c(Br)c1 | – | 74.5 µM (active) |
| CCCCCCCCCCCC[N+](C)(C)C | – | 84.1 µM (active) |
| Cc1occc1C(=O)Nc1ccc(C(=O)N2CCC(F)(F)/C(=C\C(=O)N3CCC(N4CCCCC4)CC3)c3ccccc32)cc1 | inactive | – |
| COCC(C)OCC(C)OCC(C)O (stereo not given) | inactive | – |
| CCN(Cc1cccnc1)C(=O)c1cccc(Cl)c1[C@]1(C)C(=O)N(Cc2ccc(OC)cc2OC)c2ccc(Cl)cc21 | inactive | – |
| CCCCOC(=O)c1ccc(O)cc1 | inactive | – |
| CC(C)(C)c1csc(-c2cc3cc(OCc4ccccc4CC(=O)O)ccc3o2)n1 | – | 42.6 µM (active) |
| O=CCCCC=O | inactive | – |
| OC12N=C(c3ccccc3)SC1Cc1cc(Cl)ccc12 (stereo not given) | – | 3.34 µM (active) |

Reference: PubChem BioAssay (EPA / NIEHS)
